From PubChem BioAssay
GPR151 activ: human GPR151 activation; Q8TDV0; PathHunter beta-arrestin GPR151 cells, luminescence; activation, % at 11.2 µM; 650,000 compounds, 1% hits; in the data active means activation above about 4.9%;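 further: 0% = median of compound wells and 100% = cells with positive control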
Target sequence (Q8TDV0 whole entry, looked up): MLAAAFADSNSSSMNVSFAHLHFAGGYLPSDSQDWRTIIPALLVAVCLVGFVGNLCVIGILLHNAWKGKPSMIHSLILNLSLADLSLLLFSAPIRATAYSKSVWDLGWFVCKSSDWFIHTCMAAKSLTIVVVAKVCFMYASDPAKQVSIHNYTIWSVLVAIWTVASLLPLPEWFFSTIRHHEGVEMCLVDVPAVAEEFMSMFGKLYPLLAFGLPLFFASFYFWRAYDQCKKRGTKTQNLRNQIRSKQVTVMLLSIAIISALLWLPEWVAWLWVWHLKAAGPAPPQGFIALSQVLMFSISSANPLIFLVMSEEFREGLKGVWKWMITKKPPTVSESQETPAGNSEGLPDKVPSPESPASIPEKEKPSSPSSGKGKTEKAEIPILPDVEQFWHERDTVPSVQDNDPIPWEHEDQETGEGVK
MITF primary: blocks human microphthalmia-associated transcription factor; O75030; AlphaScreen MITF homodimerization, bead proximity signal; inhibition, % at 2.6 µM; 650,000 compounds, 0.91% hits; AID 1259374; in the data active means inhibition above about 50%;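 further: 0% = vehicle wells with protein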
FBW7 act: human FBW7 E3 ligase activation, primary screen. Q969H0. AlphaScreen FBW7–phospho-cyclin E peptide binding, activator screen. normalized activity (activation), % at 26.1 µM. 650,000 compounds, 0.13% hits; in the data active means normalized activity above about 1.9%;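 further: purified mutant Fbw7 with reduced substrate affinity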
TEAD-YAP inh: TEAD-YAP interaction inhibition; HEK-TIYL cells, TEAD-Gal4/YAP UAS-luciferase luminescence; 640,000 compounds, 1.4% hits; inhibition, % at 9.12 µM; AID 1259422; in the data active means inhibition above about 32%;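 further: 0% = median of test compound wells and 100% = reference inhibitor wells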
GPR151 conf act: human GPR151 activation, confirmation screen | shares compounds with GPR151 activ | GPR151 PathHunter beta-arrestin cells, luminescence, 90 min; % of EA-reagent control over plate median | activation, % at 11.2 µM | 6,700 tested, under 10 active;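 active means mean percent activation across replicates above the confirmation screen cutoff of 4.91%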
GPR119 counter: counter-screen for GPR151 activators: effect on human GPR119; shares compounds with GPR151 activ; GPR119 PathHunter beta-arrestin cells, luminescence, 90 min; 0 = compound-well median, 100 = enzyme-acceptor control; activation, % at 11.2 µM; 6,700 compounds, 0.3% hits;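 active means mean percent activation in the counterscreen above 29.09%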;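 further: counterscreen on off-target GPR119 to flag nonselective hits from the GPR151 activator screen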
Starred values were filed as active, the others as inactive; / = not tested or not shown. Most compounds without a hit are left out; they make up all but 3.4% or so of the library.

SMILES	GPR151 activ	MITF primary	FBW7 act	TEAD-YAP inh	GPR151 conf act	GPR119 counter
CN1CCN(CCCCOc2cccc(C(F)(F)F)c2)CC1	0	24	0	1	/	/
Cc1ccc([N+](=O)[O-])cc1NC(=O)Cc1ccc(F)cc1	5.4*	7	0	0	-1	-11
O=C(NC1CCCCC1)c1ccccc1C(F)(F)F	-1	8	0	-4	/	/
O=C1C(=O)N(c2cccnc2)C(c2ccc([N+](=O)[O-])cc2)/C1=C(/O)c1ccccc1 (centres undefined)	1	4	0	3	/	/
C[C@@H](O)[C@@H]1NC(=O)[C@H]2CN(C(=O)c3ccc4ccccc4c3)CCN2C1=O	3	10	0	6	/	/
Cc1cc(=O)[nH]c2nnc(SCC(=O)Nc3cccc4ccccc34)n12	2	10	0	2	/	/
CC(=O)c1ccc(NC(=S)NCC2CCCO2)cc1 (centres undefined)	5.4*	-9	0	-28	0	5
CC(C)Oc1ccc(CNC(=O)Cn2c(=O)oc3ccccc32)cc1	5.3*	-1	0	-8	0	7
Cn1c(COc2ccc(Cl)cc2)nnc1SCC(=O)NCC(F)(F)F	5.1*	3	0	0	2	4
COc1ccc(/C(N)=N/OC(=O)c2ccc(OC(C)=O)cc2)cc1OC	-4	-17	0	21	/	/
CCOC(=O)Cc1c(C)c2ccc(N(CC)CC)cc2oc1=O	7.2*	-14	1	-10	0	10
CCNc1nc(NCCN2CCOCC2)c2ncn(-c3ccccc3)c2n1	-1	4	0	6	/	/
O=S(=O)(NCc1cccnc1)c1cccc(Cl)c1Cl	4	6	0	-12	/	/
CCN(CC)c1ncnc2sc(C(=O)Nc3ccc(C)c(F)c3)c(C)c12	9.1*	12	0	1	-1	1
O=C(/C=C/c1ccco1)NCCCNC(=O)/C=C/c1ccco1	0	27	0	-6	/	/
O=C(O)CCn1c(=O)oc2cc(S(=O)(=O)O)ccc21	7.5*	5	0	5	2	-1
O=C(Nc1ccccc1Br)c1c(O)c2cccc3c2n(c1=O)CC3	5.4*	-15	0	4	-1	-10
C[C@@H]1CC[C@H]2C(=O)O[C@@H](COc3ccc(C(C)(C)C)cc3)CN2[C@@H]1c1ccc(Br)cc1	5.4*	17	0	/	-1	-9
Clc1ccccc1/C=N/Nc1nncc(-c2ccccc2)n1	6.2*	-6	-1	-26	0	0
CCOC(=O)CSc1nnc(-c2cccc(OC)c2)n1-c1ccccc1	1	9	0	3	/	/
O=S(=O)(Cc1ccccc1)N1CCCC(N2CCOCC2)C1 (centres undefined)	20*	6	0	-10	0	15
COc1ccc(-c2ccc(C)c(NC(=O)c3c(OC)cccc3OC)c2)nn1	1	21	0	4	/	/
COc1cc(OC)c(/C=C2/NC(=O)N(Cc3ccc(F)cc3)C2=O)c(OC)c1	6.2*	0	0	-6	1	-2
COc1ccc2c(=O)cc(-c3ccccc3)oc2c1	1	2	0	-36	/	/
COc1ccc(-n2c(=O)[nH]cc(C(=O)Nc3ccc(C(C)=O)cc3)c2=O)cc1	-1	3	1	-2	/	/
SMILES	GPR151 activ	MITF primary	FBW7 act	TEAD-YAP inh	GPR151 conf act	GPR119 counter
CCOCCCNc1c(-c2ccccc2)nc2cnccn12	5.6*	9	0	6	0	5
CCOC(=O)C1CCCN(c2ccc(NC(=O)c3snc4c(=O)[nH]cnc34)cc2)C1 (centres undefined)	7.4*	1	0	-7	1	10
CC(C)=CCN1CCN(Cc2sccc2C)CC1CCO (centres undefined)	12*	0	0	-14	2	15
COc1cc(NC(=O)c2cccc(-n3cc(NC(=O)N[C@@H](C)c4ccccc4)cn3)c2)ccc1N1CCOCC1	5.7*	10	0	3	0	-4
C=CCN1C(=O)/C(=c2\sc3n(c2=O)C(c2ccc(OC(C)=O)cc2)C(C(=O)OCC)=C(C)N=3)c2ccccc21 (centres undefined)	1	16	0	8	/	/
CC(=O)c1ccc(OCc2cc(C(=O)NC(C)CCn3cccn3)no2)cc1 (centres undefined)	6.3*	9	0	-49	1	-3
NS(=O)(=O)c1ccc(N/N=C/c2ccccc2Br)c([N+](=O)[O-])c1	2	9	0	11	/	/
CCOc1ccc(/C=N/NC(=O)C(=O)NC2CC2)cc1	5.7*	19	0	-1	1	4
COc1cccc(COC(=O)c2n[nH]c3ccccc23)c1	6.9*	5	0	-15	-1	-9
COC(=O)c1ccc(C)c(NC(=O)CN(c2ccc(F)cc2)S(C)(=O)=O)c1	7.1*	-12	0	2	-1	-5
Cc1nc(COC(=O)/C=C/c2cc(Br)ccc2F)cs1	3	-13	0	-1	/	/
CCOC(=O)c1c(NC(=O)CN2CCOCC2)sc(C(C)=O)c1C	8.4*	24	0	7	0	9
CC(NC(=O)CCCn1c(=O)[nH]c2ccsc2c1=O)C12CC3CC(CC(C3)C1)C2 (centres undefined)	1	2	0	-5	/	/
CCOC(=O)C1CCN(C(=O)COc2ccc(C)cc2Br)CC1	1	2	0	3	/	/
CCOC(=O)c1c(NC(=O)c2ccc(OC)cc2OC)sc2c1CC(C)(C)NC2(C)C	5.6*	-2	0	-2	0	-2
C=C(Cl)COc1nc2cc(OC)c(OC)cc2cc1CNCCc1cnn(C)c1	2	-13	0	-7	/	/
O=C(/C=C/c1ccc(Cl)c([N+](=O)[O-])c1)Nc1ccccc1F	-1	-2	0	-44	/	/
CS(=O)(=O)N(CC(=O)Nc1cccc(Cl)c1Cl)c1cccc(F)c1	5.3*	-1	0	-13	0	2
CCOC(=O)c1c(N)sc(-c2ccccc2)c1C	6.2*	1	0	-40	0	-2
Cc1ccc(C(=O)Nc2nc3ccc(S(C)(=O)=O)cc3s2)cc1	1	-10	0	-46	/	/
COc1cc(OC)cc(C(=O)N2CCN(Cc3cccc(Br)c3)CC2)c1	-2	41	0	5	/	/
Nc1ccc(O)c(-c2nc3cc(N)ccc3o2)c1	-6	6	0	-24	/	/
COc1ccc(OC)c(C2CC(=O)c3c([nH]c(C(=O)OCCSC)c3C)C2)c1 (centres undefined)	0	0	0	26	/	/
CC(=O)c1ccc(NC(=O)COC(=O)c2ccc3c(c2)nc(C)n3-c2ccccc2)cc1	7.1*	16	0	-11	2	12
